# Measurements published in the supplement of paper PMC10681739.
# Biological target: T1, ETS1 (UniProt P14921)
# T1 sequence: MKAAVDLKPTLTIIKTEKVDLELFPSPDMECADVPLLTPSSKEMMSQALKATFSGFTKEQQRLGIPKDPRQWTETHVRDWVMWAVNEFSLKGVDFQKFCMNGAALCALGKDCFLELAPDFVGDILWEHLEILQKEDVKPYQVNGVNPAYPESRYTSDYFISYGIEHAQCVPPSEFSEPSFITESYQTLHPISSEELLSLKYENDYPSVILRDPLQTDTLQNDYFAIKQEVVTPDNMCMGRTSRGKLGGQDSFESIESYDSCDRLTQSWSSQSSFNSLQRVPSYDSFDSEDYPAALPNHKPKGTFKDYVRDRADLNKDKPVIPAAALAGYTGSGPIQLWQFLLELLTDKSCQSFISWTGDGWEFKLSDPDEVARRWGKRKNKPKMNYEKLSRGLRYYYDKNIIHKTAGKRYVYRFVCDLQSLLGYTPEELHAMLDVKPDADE
# Assay: ETS1 binding intensity (PBM fluorescence) in presence of RUNX1, normalised to ETS1-only experiment (arbitrary fluorescence units); higher = stronger binding
# Conditions: ETS1 concentration 1 nM; RUNX1 concentration 25 nM
# 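For RUNX1 binding intensity (PBM fluorescence) in presence of ETS1, normalised to RUNX1-only experiment in this document: Full-length recombinant human ETS1 or RUNX1 bound to double-stranded 36-bp genomic probes on microarrays, detected by protein-specific primary antibody and Alexa488 secondary, spot fluorescence as median of four replicate spots.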
row,Sequence,ETS1 binding intensity
1,GGAGGGGCTGGCCGGAAGTGAACCGCAGAGCACGCT,33500
2,TCCAGGATGTGGGATGCCGTGCTGTACCGCATGTCA,1030
3,ATACCGGCGCATCCGGATTTTGAAGCCGCAGTGGAC,774
4,GTCCCCGACTTCCGCTCTCGGTTGGTGGTTGGCTTT,3430
5,CGGGACTTCCTGTCTTCCCTGTTGCGGAGCTCTGAA,1830
6,TTGGTTGTTGCCAGAGGATGTGGGTTGGCGGGGGAG,4480
7,GCCCAGTTCTCGCATCCGGTCTGCGGCGCGCTCGGG,5020
8,TTTCTGACACTCTCAGGATGTGGGTTTTCGCACTGT,6000
9,AGTTTCTCAGCTTCCTGTGTGGTTTTCTTGATCTGC,2630
10,GCGCAAGGATCCGGTTTGTTGTGGTGTGGGGAGGGG,503
11,AACACCTCACACTTCCTGCCCACAAGATAAGAGCCT,1910
12,ACTCGGGAATGTCCGGTCGTGGTAAGCAGGGTGGCA,529
13,ACAGATACAGCCTCAGGAAGTGGTTTTGTATCTCTG,6160
14,AAAGCAAAGTCAAGAGGATGTGGTGACCAATTCTGC,2860
15,CCTCGCCCCCTTCCGCACCCACCCCACCGCGCTCCG,786
16,GTGAACTTCCTCCCCCACTGCCTATTTTTACCGCAG,596
17,GCAATGCCGCTACCGGAAGTGCGGGTCGCGCTCCCG,26000
18,GTTGGGTGGGGAAGTGGATGGTGGTTTTGGCAGAGG,713
19,GCGCGGCCAGAGAAAGGATGTGGTATAGCAGAAAGT,4380

# Biological target: RUNX1 (UniProt Q01196)
# Sequence (Q01196 whole entry): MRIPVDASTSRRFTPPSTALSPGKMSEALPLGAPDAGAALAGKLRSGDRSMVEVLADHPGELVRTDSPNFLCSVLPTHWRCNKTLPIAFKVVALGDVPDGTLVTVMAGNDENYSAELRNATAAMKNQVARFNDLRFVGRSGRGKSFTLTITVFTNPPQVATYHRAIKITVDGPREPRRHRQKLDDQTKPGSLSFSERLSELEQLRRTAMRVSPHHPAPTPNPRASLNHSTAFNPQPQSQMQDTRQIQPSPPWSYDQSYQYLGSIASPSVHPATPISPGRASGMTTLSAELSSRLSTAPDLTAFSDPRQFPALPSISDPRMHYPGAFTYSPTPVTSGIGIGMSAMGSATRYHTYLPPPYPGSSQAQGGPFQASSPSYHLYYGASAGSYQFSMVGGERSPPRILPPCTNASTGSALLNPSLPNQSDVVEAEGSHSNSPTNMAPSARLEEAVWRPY
# Assay: RUNX1 binding intensity (PBM fluorescence) in presence of ETS1, normalised to RUNX1-only experiment (arbitrary fluorescence units); higher = stronger binding
# Conditions: RUNX1 concentration 2 nM; ETS1 concentration 25 nM
# Protocol: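 Cooperative gcPBM on 36-bp genomic probes with neighbouring ETS1 and RUNX1 sites. Recombinant human RUNX1 (2 nM) was incubated alone or with ETS1 (25 nM) and detected with anti-RUNX1 antibody plus Alexa488 secondary. Values are medians over 4 replicate spots; the RUNX1+ETS1 data were normalised to the RUNX1-only data. The probes sit in constant array flanks that are not printed.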
row,Sequence,RUNX1 binding intensity
1,GCTGTCCGTTTCCGAGATGTTAATGCGGGATCTTGC,988
2,TCATAAGGAAGTGGAGTGTAGTAACCACAGGCCCCG,1340
3,TTTTTTCCGCCTGTAGGGTCACATTGTGGTTGATTG,1790
4,TAAGTGAATTTCCTGCCCGCCTCCGCCCACAGCGTA,1790
5,GGGGCTGGGAAAGGATGTGGTAAGGGCCAGTCAGTC,1920
6,TTTATCATGAATGCAGGATGTGGGCAAACTCGCATC,1060
7,CCGGGCTGCGGAAGGCGGGAATTCTGCGGTTCGCGG,1720
8,TTCATCTCTCACTTCCTGTGGTGACGGCTGACGGGG,1660
9,TCATTCTCTGATAAAGGAAGTGGTTACAGCACAATT,1270
10,TGCTCAAATGCAGGATGTGGTCTGAGAGTTTCTCCT,1680
11,TCTGCCGCCAGCCCATCCGCGACCGCATCCAGATCT,1210
12,CTCCATCTGCCCGGAAAACCGCAGCCGCCCCAACCT,34700
13,CAATGGATGGCCACATCCTCACCACAAACTGAGTCA,1360
14,ACGGTGTGTCTCATTTCCTGTGGGTAACAGGCACCA,1720
15,CCTTTCCGCGAGACCTTCCGCGGTTATCCAGCGAGT,1510
16,GCCGTAGCGGAAGAGTGTTCGTGGTCATGTGACGCC,1160
17,TAGACTAACAGGGGAGGAAGTGGGTTGCAAGCCGTG,868
18,AGAAACATCCTGCCCAGCCACCTGACCACAAGGCAC,3130
19,TCCTCCGTTTCCGTAGTTCCGAGTTGCGGTTTCTCC,15200
20,GCACCGTACCCGGAACTGCTCCCTCCCGCAGGCGCA,950

row,Sequence,RUNX1 binding intensity
1,TGGGCAAGATATCCTGGAAGTGGTTAAAAAAAATTA,1060
2,GGAGGGGCTGGCCGGAAGTGAACCGCAGAGCACGCT,2980
3,TCCAGGATGTGGGATGCCGTGCTGTACCGCATGTCA,1160
4,ATACCGGCGCATCCGGATTTTGAAGCCGCAGTGGAC,1200
5,GTCCCCGACTTCCGCTCTCGGTTGGTGGTTGGCTTT,2590
6,CGGGACTTCCTGTCTTCCCTGTTGCGGAGCTCTGAA,2000
7,TTGGTTGTTGCCAGAGGATGTGGGTTGGCGGGGGAG,933
8,GCCCAGTTCTCGCATCCGGTCTGCGGCGCGCTCGGG,1840
9,TTTCTGACACTCTCAGGATGTGGGTTTTCGCACTGT,1350
10,AGTTTCTCAGCTTCCTGTGTGGTTTTCTTGATCTGC,4280
11,GCGCAAGGATCCGGTTTGTTGTGGTGTGGGGAGGGG,1070
12,AACACCTCACACTTCCTGCCCACAAGATAAGAGCCT,3120
13,ACTCGGGAATGTCCGGTCGTGGTAAGCAGGGTGGCA,1680
14,ACAGATACAGCCTCAGGAAGTGGTTTTGTATCTCTG,1070
15,AAAGCAAAGTCAAGAGGATGTGGTGACCAATTCTGC,855
16,CCTCGCCCCCTTCCGCACCCACCCCACCGCGCTCCG,2360
17,GTGAACTTCCTCCCCCACTGCCTATTTTTACCGCAG,3950
18,GCAATGCCGCTACCGGAAGTGCGGGTCGCGCTCCCG,1620
19,GTTGGGTGGGGAAGTGGATGGTGGTTTTGGCAGAGG,1210
20,GCGCGGCCAGAGAAAGGATGTGGTATAGCAGAAAGT,1040
